Laboratory results taken from PubChem BioAssay AID1159580 (chemical genetic matrix, 2015).
The campaign covered roughly 5,500 compounds. About 2,000 (36%) were called active. Another 18% or so got no clear call; they are omitted. The list shows a part of the results. Values without a mark were called inactive. No stated cut-off is given here; in the data, active means normalized growth mostly below about 0.91 (no sharp cut-off); inconclusive means no clear call, values can overlap the other calls; inactive means mostly above about 0.92.

Assay: chemical genetic growth profiling, strain panel (AID 1159580);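 further: tested at 20 µM; growth read once vehicle control cultures reached saturation at 30 °C; 1 = growth at the plate median or of vehicle wells; lower values mean less growth of the strain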
Settings: growth OD
[1] = S. cerevisiae deletion strains, locus YAL013W, strain DEP1, hits give low values
[2] = S. cerevisiae deletion strains, locus YBR229C, strain ROT2, hits give low values
[3] = S. cerevisiae deletion strains, locus YCL061C, strain MRC1, hits give low values
[4] = S. cerevisiae deletion strains, locus YDL101C, strain DUN1, hits give low values
[5] = S. cerevisiae deletion strains, locus YDL134C, strain PPH21, hits give low values
[6] = S. cerevisiae deletion strains, locus YDR150W, strain NUM1, hits give low values
[7] = S. cerevisiae deletion strains, locus YEL061C, strain CIN8, hits give low values
[8] = S. cerevisiae deletion strains, locus YGR078C, strain PAC10, hits give low values
[9] = S. cerevisiae deletion strains, locus YHR030C, strain SLT2, hits give low values
[10] = S. cerevisiae deletion strains, locus YHR087W, strain rtc3, hits give low values
[11] = S. cerevisiae deletion strains, locus YJL187C, strain SWE1, hits give low values
[12] = S. cerevisiae deletion strains, locus YJR043C, strain POL32, hits give low values
[13] = S. cerevisiae deletion strains, locus YJR075W, strain HOC1, hits give low values
[14] = S. cerevisiae deletion strains, locus YKL190W, strain CNB1, hits give low values
[15] = S. cerevisiae deletion strains, locus YLR039C, strain RIC1, hits give low values
[16] = S. cerevisiae deletion strains, locus YLR058C, strain SHM2 (second series), hits give low values
[17] = S. cerevisiae deletion strains, locus YLR085C, strain ARP6, hits give low values
[18] = S. cerevisiae deletion strains, locus YLR262C, strain YPT6, hits give low values
[19] = S. cerevisiae deletion strains, locus YML094W, strain GIM5, hits give low values
[20] = S. cerevisiae deletion strains, locus YMR219W, strain ESC1, hits give low values
[21] = S. cerevisiae deletion strains, locus YMR263W, strain SAP30, hits give low values
[22] = S. cerevisiae deletion strains, locus YNL153C, strain GIM3, hits give low values
[23] = S. cerevisiae deletion strains, locus YNL298W, strain CLA4 (second series), hits give low values
[24] = S. cerevisiae deletion strains, locus YNL322C, strain KRE1, hits give low values
[25] = S. cerevisiae deletion strains, locus YNR030W, strain Alg12, hits give low values
[26] = S. cerevisiae deletion strains, locus YOL006C, strain TOP1, hits give low values
[27] = S. cerevisiae deletion strains, locus YPL055C, strain LGE1, hits give low values
[28] = S. cerevisiae deletion strains, locus YPL241C, strain CIN2, hits give low values
[29] = S. cerevisiae deletion strains, locus YPR135W, strain CTF4, hits give low values
[30] = S. cerevisiae strains, strain wild type, hits give low values
[31] = S. cerevisiae deletion strains, locus YGR229C, strain SMI1, hits give low values

CCOC(=O)c1ccc2[nH]c(-c3ccccc3)cc(=O)c2c1 showed a normalized growth [1] of 1.02, a normalized growth [2] of 1 and a normalized growth [3] of 1.01. For the same molecule, the normalized growth [4] was 1.01, the normalized growth [5] was 1.01 and the normalized growth [6] was 1.02. It also gave a normalized growth [7] of 1.01, a normalized growth [8] of 1.01 and a normalized growth [9] of 1.02. The normalized growth [10] was 1, the normalized growth [11] was 1.01 and the normalized growth [12] was 1.01. For the same molecule, the normalized growth [13] was 0.994, the normalized growth [14] was 1.01 and the normalized growth [15] was 1.04. The normalized growth [16] was 1.01, the normalized growth [17] was 1.03 and the normalized growth [18] was 1.03. The normalized growth [19] was 0.997, the normalized growth [20] was 1.01 and the normalized growth [21] was 0.997. It also gave a normalized growth [22] of 1.01, a normalized growth [23] of 1.04 and a normalized growth [24] of 1. For the same molecule, the normalized growth [25] was 1.04, the normalized growth [26] was 1.04 and the normalized growth [27] was 1.11. For the same molecule, the normalized growth [28] was 1.03, the normalized growth [29] was 1.09 and the normalized growth [30] was 1.03.

In the case of CCOC(=O)c1nc(-c2ccccc2)sc1C(=O)OCC, the normalized growth [1] is reported as 1, the normalized growth [2] is reported as 0.955 and the normalized growth [4] is reported as 0.999. The normalized growth [5] was 0.947, the normalized growth [6] was 1 and the normalized growth [7] was 0.958. For the same molecule, the normalized growth [8] was 0.973, the normalized growth [31] was 0.958 and the normalized growth [9] was 0.735. The normalized growth [10] was 0.958, the normalized growth [11] was 0.947 and the normalized growth [12] was 0.973. For the same molecule, the normalized growth [13] was 0.907, the normalized growth [14] was 0.961 and the normalized growth [15] was 0.716 (active). The normalized growth [16] was 0.968, the normalized growth [17] was 0.833 and the normalized growth [18] was 0.814 (active). It also gave a normalized growth [19] of 0.921, a normalized growth [20] of 0.963 and a normalized growth [21] of 0.977. For the same molecule, the normalized growth [22] was 0.995, the normalized growth [23] was 0.766 (active) and the normalized growth [24] was 0.981. The normalized growth [25] was 0.912, the normalized growth [26] was 0.718 (active) and the normalized growth [27] was 0.979. It also gave a normalized growth [28] of 0.921 and a normalized growth [29] of 0.741.

In the case of CN=c1nc(-c2ccccc2)n(-c2ccccc2)s1, the normalized growth [1] is reported as 0.969, the normalized growth (S. cerevisiae deletion strains, locus YAL040C, strain CLN3, hits give low values) is reported as 0.983 and the normalized growth (S. cerevisiae deletion strains, locus YCL061C, strain MRC1 (second series), hits give low values) is reported as 0.984. The normalized growth [6] was 0.973, the normalized growth (S. cerevisiae deletion strains, locus YDR363W, strain ESC2, hits give low values) was 0.983 and the normalized growth (S. cerevisiae deletion strains, locus YER002W, strain NOP16, hits give low values) was 0.982. It also gave a normalized growth [31] of 0.905, a normalized growth (S. cerevisiae deletion strains, locus YMR307W, strain GAS1, hits give low values) of 0.947 and a normalized growth [22] of 0.905. The normalized growth (S. cerevisiae deletion strains, locus YNL175C, strain NOP13, hits give low values) was 0.978, the normalized growth (S. cerevisiae deletion strains, locus YNL197C, strain WHI3, hits give low values) was 0.99 and the normalized growth (S. cerevisiae deletion strains, locus YNL224C, strain SQS1, hits give low values) was 0.987. The normalized growth [24] was 0.978, the normalized growth (S. cerevisiae deletion strains, locus YOR083W, strain WHI5 (second series), hits give low values) was 0.961 and the normalized growth [28] was 0.982.

With CCOC(=O)c1sc(-c2ccc(C)cc2)nc1O the normalized growth [1] was 0.182 (active), the normalized growth [2] was 0.136 (active) and the normalized growth [4] was 0.267 (active). The normalized growth [5] was 0.716 (active), the normalized growth [6] was 0.195 (active) and the normalized growth [7] was 0.583 (active). The normalized growth [8] was 0.122 (active), the normalized growth [9] was 0.0748 (active) and the normalized growth [10] was 0.135 (active). For the same molecule, the normalized growth [11] was 0.107 (active), the normalized growth [12] was 0.337 (active) and the normalized growth [13] was 0.174 (active). The normalized growth [14] was 0.46 (active), the normalized growth [15] was 0.409 (active) and the normalized growth [16] was 0.129 (active). For the same molecule, the normalized growth [17] was 0.228 (active), the normalized growth [18] was 0.464 (active) and the normalized growth [19] was 0.345 (active). For the same molecule, the normalized growth [20] was 0.218 (active), the normalized growth [22] was 0.301 (active) and the normalized growth [23] was 0.118 (active). The normalized growth [24] was 0.313 (active), the normalized growth [25] was 0.438 (active) and the normalized growth [27] was 0.659 (active). For the same molecule, the normalized growth [28] was 0.463 (active), the normalized growth [29] was 0.368 (active) and the normalized growth [30] was 0.518 (active).

With O=C1CC(CSc2ccc(Cl)cc2)=NN1 the normalized growth [1] was 0.957, the normalized growth [2] was 0.911 (active) and the normalized growth [3] was 0.95. The normalized growth [4] was 1.02, the normalized growth [6] was 0.968 and the normalized growth [7] was 0.832 (active). The normalized growth [8] was 0.963, the normalized growth [9] was 0.752 and the normalized growth [10] was 0.837 (active). The normalized growth [11] was 0.908 (active), the normalized growth [12] was 0.982 and the normalized growth [13] was 0.936. For the same molecule, the normalized growth [15] was 1.02, the normalized growth [16] was 0.949 and the normalized growth [17] was 0.659 (active). For the same molecule, the normalized growth [18] was 0.987, the normalized growth [19] was 0.857 (active) and the normalized growth [20] was 0.918 (active). The normalized growth [21] was 0.978, the normalized growth [22] was 0.965 and the normalized growth [23] was 0.789 (active). The normalized growth [24] was 0.938 (active), the normalized growth [25] was 0.844 (active) and the normalized growth [27] was 0.89. The normalized growth [28] was 0.83 (active) and the normalized growth [29] was 0.639 (active).
